In PubChem BioAssay (NCI) one finds growth data, which are given here for 8 compounds.

Some test systems named below: NCI-H23 lung; NCI-H226 lung; NCI-H322M lung; HOP-62 NSCLC; NCI-H460 lung; HOP-92 NSCLC; NCI-H522 lung; A549/ATCC NSCLC; 786-0 renal; COLO 205 colon; DU-145 prostate; K-562 leukemia; MALME-3M melanoma; MDA-MB-231 breast; RXF 393 renal; SF-268 CNS; SF-295 CNS; SF-539 CNS; UACC-257 melanoma; M14 melanoma.
Common to all, as to experiment: NCI-60 one-dose screen, 48 h (100 = growth as untreated, 0 = no growth, -100 = all killed)
What all share (conditions): 10 µM

The structures appear in SMILES notation. About 83,000 compounds went through this panel and 20% of them were active in at least one assay; those are over-represented in the sample as a whole.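 Method: cells in 96-well plates; compound added at one concentration; 48 h incubation; percent growth measured; values under 10 scored active.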 A number with no mark means an inactive call. Activity calls are given as the source filed them.

On to `COc1cccc2c1C(=O)c1c(O)c3c(c(O)c1C2=O)C[C@@](O)(C(=O)COC(=O)c1cccnc1)C[C@@H]3OC1CC(N)C(O)C(C)O1` (stereo not given in full), for which the growth in the test on NCI-H23 lung was -24.7% (active); in the test with NCI-H226 lung, -28.5% (active); in the test with NCI-H322M lung it was -19.5% (active); with HOP-62 NSCLC, -7.51% (active); in the test with NCI-H460 lung, 4.13% (active); in the test with HOP-92 NSCLC, -26.3% (active). The growth was -75.6% (active) in the test on NCI-H522 lung; -0.944% (active) in the test on A549/ATCC NSCLC; 3.23% (active) in the test on 786-0 renal; -68.8% (active) with COLO 205 colon; 7.78% (active) in the test on DU-145 prostate; 1.5% (active) in the test with K-562 leukemia. In addition, the growth in the test on MALME-3M melanoma is -66.7% (active); with MDA-MB-231 breast, -18.6% (active); with RXF 393 renal, -64.5% (active); with SF-268 CNS it was -30% (active); in the test on SF-295 CNS, -56.8% (active); with SF-539 CNS, -36.4% (active). Further, the values for the growth with UACC-257 melanoma and with M14 melanoma were -54.7% (active) and -43.4% (active), respectively.

As for `CC1=CSC2=NC(c3ccc(Cl)c(Cl)c3)=CC(c3ccc(Cl)cc3)N12` (stereo not given), the growth in the test on NCI-H23 lung was 32.3%; in the test on NCI-H226 lung, 38.1%; in the test with NCI-H322M lung, -4.79% (active); in the test with HOP-62 NSCLC, 30.9%; in the test with NCI-H460 lung, 53.7%; in the test with HOP-92 NSCLC, -42.1% (active). Besides, the growth is -20.7% (active) in the test on NCI-H522 lung; 51.1% with A549/ATCC NSCLC; 22.3% in the test with 786-0 renal; 104% in the test with COLO 205 colon; 20.5% with DU-145 prostate; 17% in the test on K-562 leukemia. Besides, the growth was -22.7% (active) in the test on MALME-3M melanoma; -44% (active) in the test on MDA-MB-231 breast; -47.7% (active) in the test on RXF 393 renal; 14.7% in the test with SF-268 CNS; 99.6% with SF-295 CNS; -46.7% (active) in the test on SF-539 CNS. Moreover, the growth with UACC-257 melanoma was 18.7%; with M14 melanoma, 0.183% (active).

As for `FC(F)(F)c1ccc(-c2cnc(Br)nc2NC2CCCCCC2)cc1`, the growth is 33.1% in the test with NCI-H23 lung; 53.1% with NCI-H226 lung; 78.2% with NCI-H322M lung; 53.5% with HOP-62 NSCLC; 28.6% in the test on NCI-H460 lung; -21.4% (active) in the test on HOP-92 NSCLC. Moreover, the growth with NCI-H522 lung is 7.77% (active); with A549/ATCC NSCLC, 28.8%; in the test on 786-0 renal, 54.6%; in the test on COLO 205 colon, 25.1%; in the test on DU-145 prostate, 74.9%; in the test on K-562 leukemia, 10.6%. Besides, the growth in the test with MALME-3M melanoma is -42.4% (active); in the test on MDA-MB-231 breast it was 62.4%; in the test with RXF 393 renal, 52.7%; in the test with SF-268 CNS it was 43.6%; with SF-295 CNS, -33.2% (active); in the test with SF-539 CNS it was 82.4%. The growth is -1.23% (active) in the test on UACC-257 melanoma and 23.1% with M14 melanoma.

Regarding `COC(=O)[C@]12CC[C@@H](C)[C@H](C)[C@@H]1C1=CC[C@@H]3[C@@]4(C)C/C(=N\O)[C@H](O)[C@@]5(C)COC(=C45)C[C@@]3(C)[C@]1(C)CC2`, the growth in the test with NCI-H23 lung is -75.7% (active); with NCI-H226 lung, -76.7% (active); in the test on NCI-H322M lung, -77.2% (active); in the test on HOP-62 NSCLC, -96.7% (active); in the test with NCI-H460 lung, -76.5% (active); in the test with HOP-92 NSCLC, -79% (active). For the same compound, the growth with NCI-H522 lung was -84.7% (active); with A549/ATCC NSCLC it was -90.6% (active); with 786-0 renal it was -81% (active); in the test with COLO 205 colon, -91.9% (active); in the test on DU-145 prostate it was -94.8% (active); in the test on K-562 leukemia, -58.4% (active). For the same compound, the growth is -71.1% (active) in the test on MALME-3M melanoma; -59.3% (active) in the test on MDA-MB-231 breast; -73.4% (active) in the test on RXF 393 renal; -78.6% (active) with SF-268 CNS; -88.5% (active) in the test with SF-295 CNS; -75.2% (active) in the test with SF-539 CNS. For the same compound, the growth was -90.5% (active) in the test with UACC-257 melanoma and -82.3% (active) with M14 melanoma.

Turning to `CCOC(=O)[C@@H](Cc1ccccc1)NC(=O)c1[nH]c2ccc(Cl)cc2c(=O)c1C`, the growth in the test with NCI-H23 lung is 99.7%; in the test on NCI-H226 lung, 107%; in the test on NCI-H322M lung, 97.7%; in the test on HOP-62 NSCLC it was 92.3%; in the test with NCI-H460 lung it was 103%; in the test on HOP-92 NSCLC, 100%. Besides, the growth in the test on NCI-H522 lung was 71.8%; in the test with A549/ATCC NSCLC, 84.1%; in the test on 786-0 renal, 97.4%; in the test on COLO 205 colon it was 111%; in the test with DU-145 prostate it was 113%; in the test with K-562 leukemia, 86.5%. In addition, the growth was 107% in the test on MALME-3M melanoma; 106% in the test on MDA-MB-231 breast; 98.5% with RXF 393 renal; 99.7% in the test on SF-268 CNS; 97.4% with SF-295 CNS; 101% in the test with SF-539 CNS. Moreover, the figures for the growth in the test with UACC-257 melanoma and in the test with M14 melanoma were 81.7% and 97.1%, respectively.

Regarding `CC(=O)c1c(O)cc2c3c1OC(C)(C)C1CCC(C)(CC31)O2` (stereo not given), the growth was 100% in the test on NCI-H23 lung; 85.8% in the test with NCI-H226 lung; 98% in the test with NCI-H322M lung; 106% in the test on HOP-62 NSCLC; 108% with NCI-H460 lung; 92% in the test with HOP-92 NSCLC. The growth in the test with NCI-H522 lung is 102%; in the test on A549/ATCC NSCLC, 98.1%; with 786-0 renal, 104%; in the test on COLO 205 colon, 92.3%; in the test on DU-145 prostate, 104%; in the test on K-562 leukemia, 90.1%. Besides, the growth is 93.8% in the test with MALME-3M melanoma; 106% with MDA-MB-231 breast; 94.8% in the test on RXF 393 renal; 98.3% in the test on SF-268 CNS; 90.2% with SF-295 CNS; 89.8% with SF-539 CNS. The growth is 126% with UACC-257 melanoma and 92.2% in the test on M14 melanoma.

On to `COc1cc(C2C(C#N)=C(c3c[nH]c4ccccc34)Nc3nc(N)[nH]c(=O)c32)cc(OC)c1OC` (stereo not given), for which the growth is 80.7% with NCI-H23 lung; 86.3% with NCI-H226 lung; 104% with NCI-H322M lung; 82.9% with HOP-62 NSCLC; 106% in the test on NCI-H460 lung; 47.8% in the test on HOP-92 NSCLC. Besides, the growth in the test with NCI-H522 lung is -11.7% (active); in the test with A549/ATCC NSCLC it was 105%; in the test with 786-0 renal it was 100%; in the test with COLO 205 colon, 65%; in the test on DU-145 prostate it was 86.5%; with K-562 leukemia, 50.4%. The growth with MALME-3M melanoma was 71.1%; in the test with MDA-MB-231 breast, 89.5%; with RXF 393 renal it was 73.2%; in the test on SF-268 CNS, 88.3%; in the test on SF-295 CNS, 97.6%; with SF-539 CNS it was 48.4%. Moreover, the growth in the test with UACC-257 melanoma was 99.1%; with M14 melanoma, 95.7%.

For the compound `FC(F)(F)c1ccc(-c2cnc(Cl)nc2NCc2cc(C(F)(F)F)cc(C(F)(F)F)c2)cc1`, the growth was 1.54% (active) in the test on NCI-H23 lung; 7.69% (active) in the test with NCI-H226 lung; 37.8% with NCI-H322M lung; 33.4% in the test with HOP-62 NSCLC; 3.48% (active) with NCI-H460 lung; -35.3% (active) in the test with HOP-92 NSCLC. The growth is -4.24% (active) in the test on NCI-H522 lung; 15.8% in the test with A549/ATCC NSCLC; 11.5% in the test on 786-0 renal; -51.1% (active) in the test with COLO 205 colon; 18.8% in the test on DU-145 prostate; 16.3% with K-562 leukemia. The growth with MALME-3M melanoma was 33.6%; with MDA-MB-231 breast, -28.6% (active); with RXF 393 renal, 23.3%; with SF-268 CNS it was 25.3%; in the test on SF-295 CNS it was -18.8% (active); in the test with SF-539 CNS, 33.1%. The values for the growth in the test on UACC-257 melanoma and in the test with M14 melanoma were 38.2% and 41%, respectively.
